# Screens from PubChem BioAssay.
# This is a sample that favours compounds with a hit; in the whole collection about 6.8% have one here.
# OTUD3 block – human OTUD3 deubiquitinase inhibition; Q5T2D3; purified OTUD3, Ub-rhodamine fluorescence, 2 h; inhibition, % at 25 µM; 47,000 compounds, 0.7% hits; AID 1645858
# Target sequence (Q5T2D3 whole entry, looked up): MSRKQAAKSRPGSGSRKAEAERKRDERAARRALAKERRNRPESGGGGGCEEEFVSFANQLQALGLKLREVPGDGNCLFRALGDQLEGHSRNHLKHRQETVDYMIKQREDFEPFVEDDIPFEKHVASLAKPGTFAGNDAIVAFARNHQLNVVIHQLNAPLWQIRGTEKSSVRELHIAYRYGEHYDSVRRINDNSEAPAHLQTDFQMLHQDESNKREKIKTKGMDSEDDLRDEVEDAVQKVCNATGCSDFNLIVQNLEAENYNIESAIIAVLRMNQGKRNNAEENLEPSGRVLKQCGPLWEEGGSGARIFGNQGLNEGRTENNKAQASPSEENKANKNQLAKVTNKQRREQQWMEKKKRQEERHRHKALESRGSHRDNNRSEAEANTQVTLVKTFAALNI
# USP8 block – blocks human USP8 ubiquitin-rhodamine cleavage. purified USP8, Ub-rhodamine cleavage fluorescence, 30 min. P40818. 47,000 compounds, 4.2% hits. inhibition, % at 20 µM
# USP10 inh – human USP10 deubiquitinase inhibition. AID 1645856. 47,000 compounds, 1.1% hits. inhibition, % at 20 µM. purified USP10, Ub-rhodamine fluorescence, 60 min
# UCHL1 inh – blocks human UCHL1 ubiquitin-rhodamine cleavage; P09936; purified UCHL1, Ub-rhodamine cleavage fluorescence; inhibition, % at 20 µM; 47,000 compounds, 0.2% hits; AID 1645859
# USP28 inh – blocks human USP28 ubiquitin-rhodamine cleavage; purified USP28, Ub-rhodamine cleavage fluorescence, 30 min; AID 1645857; 47,000 compounds, 3% hits; Q96RU2; inhibition, % at 25 µM
# USP7 inh – human USP7 deubiquitinase inhibition; inhibition, % at 20 µM; Q93009; purified USP7, Ub-rhodamine cleavage fluorescence; AID 1645854; 47,000 compounds, 0.3% hits
# Active calls of the source: *; . = no result given. No stated cut-off is given here; in the data, active means inhibition above about 30%; inactive means the rest.
SMILES,OTUD3 block,USP8 block,USP10 inh,UCHL1 inh,USP28 inh,USP7 inh
COc1ccc(NC(=O)COc2cc(C)nc(-c3ccc(C)cc3)n2)c(OC)c1,10,46*,30*,0,12,4
CCC(=O)Oc1cn(-c2ccc(C(C)C)cc2)c2nc(CC)n3c4ccccc4nc3c12,-1,47*,-3,-1,-7,2
Cc1noc(C)c1COc1cccc(C(=O)Nc2cc(Cl)ccc2-n2cncn2)c1,-1,0,1,6,52*,5
O=C(CC[C@@H]1NC(=O)N(Cc2ccc3c(c2)OCO3)C1=O)NCc1cccc(Cl)c1,4,13,3,1,4,0
Cc1cccc(CNS(=O)(=O)c2cc(-c3csc(C)n3)ccc2C)c1,3,0,6,6,12,9
O=C(Cc1ccc(Cl)cc1Cl)N1CCC[C@H]1[C@H](O)c1nccs1,1,-76,1,-1,-7,-10
Cc1ccc2nc(C3CN(C(=O)NCc4ccc(F)cc4)C3)[nH]c2c1,0,-148,-3,-2,1,1
COc1ccccc1S(=O)(=O)N1C[C@H]2NC(=O)c3ccccc3C(=O)[C@@]2(C)C1,5,4,1,3,1,4
COc1ccc(OC)c(Nc2nc(-c3ccc(Cl)cc3)c(C)s2)c1,12,42*,8,7,11,7
O=C(Nc1c(C(=O)N2CCCCCC2)oc2ccccc12)C1CCCC1,20,32*,2,1,23,-113
Cc1ccc(Nc2nc(NC3CCCC3)nc3c2cnn3C)cc1C,-7,3,9,9,10,-60
Cc1ccc(C(=O)Nc2ccc3nccnc3c2)cc1,6,-1,0,0,59*,2
Cc1sc(NC(=O)C2CCCCC2)nc1-c1ccccc1,6,-15,8,5,15,6
O=S1(=O)C[C@H](NCc2ccccc2F)[C@@H](S(=O)(=O)c2ccccc2)C1,6,24,1,4,9,6
COc1ccc(-n2cc(C(=O)NCCc3ccc(F)cc3)nn2)cc1,19,37*,17,4,7,13
Nc1ccc2oc(-c3cccc(-c4nc5cc(N)ccc5o4)n3)nc2c1,40*,73*,37*,23,48*,30
Cc1ccc2nc(NC(=O)C3CC(=O)N(Cc4ccccc4)C3)sc2c1 (centres undefined),-13,31*,-2,2,-4,-25
Cc1ccccc1Cn1c(=O)n(CCC(=O)NCc2ccco2)c(=O)c2ccccc21,-9,38*,16,1,6,-7
Cc1ccc(S(=O)(=O)CC(=O)Nc2ccc(-c3nc4ccccc4s3)c(O)c2)cc1,-6,80*,27,0,0,10
CC(OC(=O)c1c2c(nc3ccccc13)CCCCC2)C(=O)Nc1ccc2ccccc2c1 (centres undefined),43*,35*,13,4,44*,10
CC(C(=O)Nc1ccc2[nH]c(=O)[nH]c2c1)N1CCCCCC1 (centres undefined),-1,3,0,0,-1,4
CCN1C(=O)CC[C@]2(CNC(=O)c3ccc4c(c3)OCO4)CCC[C@@H]12,10,20,0,1,7,2
O=C(c1nc(-c2ccc(F)cc2)no1)N1CCN(c2ccc(Cl)cc2)CC1,15,20,9,6,9,-9
COc1ccc(NS(=O)(=O)c2cc(NC(=O)/C=C/c3ccco3)ccc2N2CCCC2)cc1,44*,76*,17,18,57*,13
COc1cccc(N2CCN(c3ccc4nnc(CCC(=O)NC5CCCC5)n4n3)CC2)c1,6,65*,-2,4,7,0
SMILES,OTUD3 block,USP8 block,USP10 inh,UCHL1 inh,USP28 inh,USP7 inh
O=C(Cc1nnc(-c2cnccn2)o1)NCc1cccc(Cl)c1,-10,-7,4,-1,-2,3
O=C(COC(=O)c1ccccc1Nc1ccccc1)Nc1ccc2ccccc2c1,3,5,6,-1,-6,6
Cc1ccc(NC(=O)Cn2c(=O)n(CCC(=O)NCCc3ccccc3)c(=O)c3ccccc32)cc1C,13,23,32*,2,0,13
CC(=O)N1CCOc2cc(S(=O)(=O)N3CCCC3c3cc(C(C)C)no3)ccc21 (centres undefined),-1,-10,2,0,27,-2
COc1ccccc1[C@]12C[C@H]1CN(C(=O)Nc1ccncc1)c1cccnc1C2=O,13,-10,0,-2,7,1
CC(CNC(=O)CCc1nnc2n(Cc3ccccc3Cl)c(=O)c3ccccc3n12)c1ccccc1 (centres undefined),-12,-71,-1,-4,-14,1
O=S1(=O)c2ccccc2NC(c2ccccc2F)N1Cc1ccccc1 (centres undefined),-11,0,10,0,0,3
COc1ccc(-n2ccc(=O)c(-c3nc(-c4ccc(F)cc4)no3)n2)cc1,14,85*,4,5,2,8
c1ccc2c(c1)CCc1c-2nc2ccccc2c1N1CCOCC1,-21,83*,-3,-5,2,-21
O=C(CCCCn1c(=O)c2ccccc2n(CC(=O)Nc2ccc(F)cc2)c1=O)NCCc1ccccc1,15,19,15,0,9,8
COc1ccc(Cl)cc1NC(=O)COC(=O)c1cc2ccccc2oc1=O,-2,70*,11,0,-2,9
COc1cccc(NC(=O)c2ccc(F)cc2Cl)c1,5,1,-2,3,54*,2
Cc1cccc(NC(=O)[C@@H]2CCCN2C2=NS(=O)(=O)c3ccccc32)c1C,10,46*,7,2,0,3
O=C1NC2(CCN(Cc3cccc(Cl)c3)CC2)N=C1c1ccccc1,1,-2,0,5,-5,-7
O=C(Cn1nnc(-c2ccc(F)cc2)n1)NCCc1ccccc1,-4,4,4,0,4,.
N#Cc1ccc(-c2csc(-c3ccc4c(c3)OCCO4)n2)cc1,5,-20,11,4,1,4
O=C(NC(Cc1ccccc1)c1nc2ccccc2[nH]1)c1ccc(-n2cnnn2)cc1 (centres undefined),7,43*,1,3,2,-2
CCOC(=O)c1ccc(NC(=O)Cn2cc(S(=O)(=O)Cc3ccc(C)cc3)c3ccccc32)cc1,-31,3,-13,-11,-40,-4
COc1ccc2c(c1)c(=O)c(S(=O)(=O)c1ccc(F)cc1)cn2Cc1cccc(F)c1,1,25,39*,4,0,-6
Cc1ccc(S(=O)(=O)c2nnn3c2nc(Nc2cccc(C)c2C)c2ccccc23)cc1,4,67*,13,2,4,14
Cc1ccc2c(=O)c(C(=O)N3CCC(C)CC3)c[nH]c2n1,-10,1,-3,-2,-10,-2
COc1cccc(C(=O)NCc2ccc(-c3ccc(F)cc3)o2)c1,14,5,3,5,26,9
